# Laboratory results from PubChem BioAssay AID1030 (National Center for Advancing Translational Sciences (NCATS), 2008).
# Among all 220,000 compounds or so, about 16,000 (7.3%) were called active. A call without a number means that no potency is given here. Not shown: some 25% with an inconclusive outcome. Calls follow the shape of the dose curve; as a rule, active = well fitted inhibition curve with a large enough effect (not every such curve was filed as active); inconclusive = small, poorly fitted or top-dose-only effect, or another doubt; inactive = no such curve, though single readings can be large or run the other way. Only a selection was taken, and actives are over-represented in it overall.
# Molecular target: Aldehyde dehydrogenase 1A1 (Homo sapiens) (UniProt P00352)
# Sequence (P00352 whole entry, looked up): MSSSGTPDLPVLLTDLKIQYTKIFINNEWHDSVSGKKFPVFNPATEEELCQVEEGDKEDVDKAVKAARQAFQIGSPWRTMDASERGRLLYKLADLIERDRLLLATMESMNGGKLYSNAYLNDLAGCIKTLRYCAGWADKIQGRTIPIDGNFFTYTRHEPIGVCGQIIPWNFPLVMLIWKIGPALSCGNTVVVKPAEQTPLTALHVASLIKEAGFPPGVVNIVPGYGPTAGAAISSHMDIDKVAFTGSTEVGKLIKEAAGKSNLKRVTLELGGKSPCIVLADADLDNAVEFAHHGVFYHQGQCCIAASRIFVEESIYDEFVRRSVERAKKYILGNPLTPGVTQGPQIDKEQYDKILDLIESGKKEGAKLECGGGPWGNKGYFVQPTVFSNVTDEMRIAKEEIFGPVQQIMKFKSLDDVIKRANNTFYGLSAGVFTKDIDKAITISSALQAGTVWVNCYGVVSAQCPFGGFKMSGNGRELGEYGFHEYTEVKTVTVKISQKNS
# Assay: qHTS Assay for Inhibitors of Aldehyde Dehydrogenase 1 (ALDH1A1)
# Settings: Purified ALDH1A1, NADH fluorescence, propionaldehyde substrate; series mostly up to 75.3 µM
# Potency is read from the fitted curve at half-maximal effect.
row,SMILES,Potency
1,CCOc1ccccc1C(=O)NCCCn1ccnc1,inactive
2,C=C(C(C)=O)C(O)c1cccs1 (centres undefined),inactive
3,COc1ccc(C(=O)NNS(=O)(=O)c2ccc(C)cc2)cc1,inactive
4,COc1ccc(N2C(=O)CC(Sc3n[nH]c(-c4ccc(C)cc4)n3)C2=O)cc1 (centres undefined),0.794 µM (active)
5,CCc1[nH]nc(C(=O)N2CCCC(CNS(=O)(=O)c3cccs3)C2)c1C (centres undefined),inactive
6,COc1ccc(-c2csc(NC(=O)CCCc3cccs3)n2)cc1,inactive
7,CC[N+]1(CC)CC2=Cc3ccccc3CC2C1 (centres undefined),inactive
8,CN1CCN(C(=O)N2c3ccccc3CCc3ccccc32)CC1,inactive
9,CSc1nnc2c(n1)OC(c1cn(C)c3ccccc13)N(C(C)=O)c1ccccc1-2 (centres undefined),3.98 µM (active)
10,COc1ccc(Br)cc1C(=O)Nc1cccc(C)c1C,inactive
11,O=C(Nc1ccc(N2CCOCC2)cc1)c1ccc(-c2ccccc2[N+](=O)[O-])o1,inactive
12,COC(=O)c1cc(C)sc1NC(=O)CC1Nc2ccccc2NC1=O (centres undefined),inactive
13,COC(=O)c1nc(NC(=O)c2ccc(C(C)(C)C)cc2)n[nH]1,inactive
14,O=C1N=C(N2CCCC2)S/C1=C\c1cccc(Br)c1,25.1 µM (active)
15,Cc1nc(-c2ccc(Cl)cc2)sc1C(=O)CBr,12.6 µM (active)
16,Cn1c(=O)c2c(ncn2CC(=O)N/N=C/c2cn[nH]c2-c2ccc(F)cc2)n(C)c1=O,inactive
17,Cc1cccc(C)c1NC(=O)C1(N(C(=O)c2ccccn2)c2ccc(O)cc2)CCCCC1,inactive
18,CC(=O)c1ccc(N2CCN(S(=O)(=O)c3c(C)[nH]c(=O)[nH]c3=O)CC2)cc1,inactive
19,S=c1[nH]nc2c3c4c(sc3ncn12)CCCC4,25.1 µM (active)
20,Cn1c(Cc2cccc3ccccc23)nnc1SCC(=O)N1CCN(c2cccc(Cl)c2)CC1,inactive
21,Cc1nnc(SCCCn2c(N3CCCCC3)nc3c2c(=O)[nH]c(=O)n3C)s1,14.1 µM (active)
22,COc1cc(OC)c2c(-c3cccc(-c4cccc(N)c4)c3)cc(=O)oc2c1,inactive
23,O=C(/C=C/c1ccc(Cl)cc1)Nc1ccc(Br)cn1,inactive

row,SMILES,Potency
1,O=C1CCC(=O)N1c1ccc(NCCc2ccccc2F)c([N+](=O)[O-])c1,inactive
2,Cc1ccc(OC(=O)c2cc3ccccc3o2)cc1,inactive
3,CCOC(=O)c1ccc(NC2Nc3cc(C)nn3S2)cc1 (centres undefined),12.6 µM (active)
4,Cc1ccc(NC(=O)N2CCC(C(=O)NCc3ccc(F)cc3)CC2)cc1,inactive
5,COc1ccc(C(c2nnnn2Cc2cccs2)N2CCN(c3ccccc3)CC2)cc1OC (centres undefined),2 µM (active)
6,COc1ccc(S(=O)(=O)N2CCN(C(=O)c3cc(C)oc3C)CC2)cc1,inactive
7,Cc1ccc(OCc2n[nH]c(=S)n2-c2ccc(C)cc2)cc1,inactive
8,CCCCN=C1C([N+](=O)[O-])=CC=C2C1=NC1(CCCCC1)N2O,1.41 µM (active)
9,Cc1ccc2c(c1)C(O)(CC(=O)c1cccc(-n3cccc3)c1)C(=O)N2 (centres undefined),inactive
10,Clc1cccc(-c2nc(NCC3CCCO3)c3ccccc3n2)c1 (centres undefined),inactive
11,COc1ccc(C(=O)N2CCC(C(=O)Nc3ccc(C)cc3)CC2)cc1,inactive
12,Cc1cc(C)c(C#N)c(SCC(=O)Nc2ccccc2)n1,inactive
13,Cc1noc(C)c1S(=O)(=O)Nc1ccc(C(=O)N2CCN(c3ccc(F)cc3)CC2)cc1,inactive
14,CCOC(=O)c1sc(=S)n2c1[nH]c(=O)c1ccc(C(=O)OC)cc12,8.91 µM (active)
15,COc1ccccc1OCCNC(=O)c1cc([N+](=O)[O-])cc([N+](=O)[O-])c1,inactive
16,CCOC(=O)c1ccc(CS(=O)c2ccc(Cl)cc2)o1 (centres undefined),2.82 µM (active)
17,O=C(COc1ccc(Cl)cc1)NCc1nnc(SCC(=O)NCC2CCCO2)o1 (centres undefined),inactive
18,O=c1c2ccccc2c(-c2ccccc2)nn1-c1ccccn1,inactive
19,CCS(=O)(=O)c1ccc(C(=O)NC)c(Cl)c1Cl,inactive
20,Cc1nn(Cc2ccc(Cl)cc2)c(Cl)c1/C=N/NC(=O)c1cccnc1,inactive
21,N=c1c2c3c(sc2nc2n1CCCCC2)CCCC3,inactive
22,COc1cccc([C@@H]2Oc3ccc(Br)cc3C(=O)[C@H]2OC(=O)NCc2ccc3c(c2)OCO3)c1,inactive
23,CC1CCCN(CC(O)COCc2ccccc2)C1 (centres undefined),inactive

row,SMILES,Potency
1,O=C(CC1CCCCC1)Nc1c2c(nn1-c1ccc(F)cc1)CS(=O)(=O)C2,7.94 µM (active)
2,O=C(Nc1ccc2c(c1)CCC2)c1ccc(Br)s1,inactive
3,Cn1nnc2cc(C(=O)NCCC3=CCCCC3)ccc21,inactive
4,CCNc1nc(-c2cc3ccccc3o2)cs1,inactive
5,CCc1ccccc1NC(=O)CN(c1ccc(OC)cc1OC)S(=O)(=O)c1ccccc1[N+](=O)[O-],inactive
6,CC1=NNC(=O)C1CCC(=O)N/N=C\c1ccc(Cl)c(Cl)c1 (centres undefined),inactive
7,COc1ccc(-c2nn(-c3ccccc3)cc2/C=C\C(=O)N2CCOCC2)cc1[N+](=O)[O-],inactive
8,Cc1ccc(S(=O)(=O)N(CC(=O)N2CCc3ccccc3C2)c2cccc(Cl)c2)cc1,0.562 µM (active)
9,O=C(c1ccc(C(F)(F)F)cc1)C1CCCN(C(=O)c2csnn2)C1 (centres undefined),inactive
10,CCOc1ccc(-n2cnnn2)cc1S(=O)(=O)N1CCC(C)CC1C (centres undefined),inactive
11,CCCC(=O)C1CCN(Cc2ccccc2)CC1,inactive
12,CC(OC(=O)CCc1nc(=O)c2ccccc2n1C)C(=O)NCc1ccc2c(c1)OCO2 (centres undefined),inactive
13,CCSc1ccccc1C(=O)Nc1ccc2c(c1)OCO2,inactive
14,Cc1ccc(OC(=O)CCC(=O)Nc2ccc(Br)cc2)cc1,inactive
15,Cc1ccc(C(C)(C)C)c(OCCCCN2CCCC2)c1,inactive
16,Cc1nn(CC#N)c(=O)n1N(C)c1ncc(C(F)(F)F)cc1Cl,inactive
17,NCCCC[C@@H]1NC(=O)[C@H](CCC(=O)O)NC(=O)c2cc([N+](=O)[O-])cc(I)c2NCC[C@@H](C(N)=O)NC1=O,inactive
18,COC(=O)C(C(=O)OC)[C@@H](NC=O)c1ccccc1,inactive
19,Cc1noc(C)c1COC(=O)COc1ccc(-c2ccccc2)cc1,inactive
20,COc1ccccc1N(C)S(=O)(=O)c1ccc(Cl)c(C(=O)N2CCC(C(N)=O)CC2)c1,inactive
21,COC(=O)c1ccc(N(CC(=O)NC2CCCC2)C(=O)CNC(=O)c2ccco2)cc1,inactive
22,O=C(CN1C(=O)NC2(CCCCCC2)C1=O)NC1CC1,inactive
23,NC(=O)C1=C[C@H](c2csc3ccccc23)C[C@H](OCc2ccc(CO)cc2)O1,8.91 µM (active)
